# From ChEMBL document CHEMBL3988442, “University of Dundee, Small-Polar-MMV Screening Library” (2021)
# Molecular target: AMP-activated protein kinase, AMPK (Homo sapiens) (UniProt P54646+O43741+P54619+Q9UGJ0+Q9Y478+Q13131+Q9UGI9)
# Experiment: AMP-dependent Kinase enzyme assay. An in vitro enzyme assay that detects ADP turnover that is directly proportional to AMPK activity. This uses naive AMPK that is activated during the assay with MK-8722
# Assay type: functional
# Set-up: scale not given: direction of the effect not stated beside the values
# Conditions: 30 µM
row,Structure (SMILES),Percent Effect
1,Cc1sc(Oc2ccccc2Cl)nc1C(=O)O,10.7%
2,CN(CCCO)Cc1cc(Cl)ccc1OCC(O)CN1CCCCCC1 (stereo not given),-10.6%
3,Cc1nn(C)c(C)c1C1CCCN1C(=O)c1cc(C(N)=O)cs1 (stereo not given),-0.756%
4,CCN(CC)c1ncccc1CNCc1cc2ccccc2s1,-4.57%
5,O=C(Nc1ccncc1)NC1CCN(c2ccccc2OC(F)F)C1 (stereo not given),-0.97%
6,CCC(C(=O)N(Cc1ccccc1OC)C1CC1)n1cccn1 (stereo not given),0.528%
7,Cn1cc(CN2CCC(c3ncc(Cl)cc3S(C)(=O)=O)CC2)cn1,9.1%
8,CCc1nnc2n1CCN(c1nc(C)cc(N(C)C)n1)C2,-7.79%
9,CC(OCC1CC1)C(=O)Nc1nccn1Cc1ccccc1 (stereo not given),5.4%
10,Cc1ccc(C(=O)NCCN2CCOCC2)cc1N(C)S(C)(=O)=O,4.72%
11,CS(=O)(=O)NCc1cccc(COC2CCCCC2)c1,4.87%
12,COc1ccccc1CN(Cc1nc(C)no1)C1CC1,6.47%
13,CCC1CCCCN1C(=O)Cn1cnc(C#N)n1 (stereo not given),-0.907%
14,Cc1nnc(CN(C)CC(=O)N2CCCC(C)CC2)n1C (stereo not given),0.221%
15,CCCn1nnnc1CN(CC)CC1COc2ccccc2O1 (stereo not given),1.1%
16,CC(C)(C)C(=O)N1CCCC1(C(=O)N1CCCC1)c1cnccn1 (stereo not given),-4.87%
17,COc1ccsc1C(=O)NC1CCN(c2cccc(F)c2)CC1,-1.16%
18,COc1ccc(Cl)cc1C(=O)N1C[C@H](C(C)C)[C@@H](N)C1,6.24%
19,COc1ccc2c(c1OC)Cc1c-2nc(N)c(C#N)c1C1CCOC1 (stereo not given),24.3%
20,CN(C)Cc1cccc(-c2cccnc2C(=O)NCc2cn(C)cn2)c1,23.4%

row,Structure (SMILES),Percent Effect
1,CC1CN(C)CCN1C(=O)c1cccn1Cc1cccnc1 (stereo not given),-3.9%
2,COc1ccc(OC2CCN(C(=O)c3ccc(C(C)=O)s3)CC2)cc1,-2.68%
3,CCn1c(C2CCCN2Cc2noc(C(C)(C)C)n2)nc2ccccc21 (stereo not given),13.4%
4,COc1ncccc1N(C)C(=O)Cn1cc(-c2ccccc2)nn1,-1.29%
5,CCc1n[nH]c(C(=O)NCCn2ccnc2C)c1C,-2.67%
6,CCC(C)Oc1ccc(CNCCc2c[nH]cn2)cc1Cl (stereo not given),-17.6%
7,COC(=O)CC1CSCCN1C(=O)CCc1c(C)nn(C)c1C (stereo not given),5.71%
8,O=C(NCCC1CN(C2CCCC2)CCO1)c1c[nH]c(=O)[nH]c1=O (stereo not given),5.79%
9,COC(CNC(=O)CNC(=O)c1ccccc1)c1cccc(Cl)c1 (stereo not given),4.84%
10,CCc1ccc(-c2noc(Cn3nc(C(N)=O)ccc3=O)n2)cc1,-8.7%
11,CC(=O)NCC(=O)N1CCCC(C(=O)c2ccc(C(C)(C)C)cc2)C1 (stereo not given),7.51%
12,CCN1CC(c2ccccc2)CC2(CCN(Cc3ncc[nH]3)CC2)C1 (stereo not given),-6.2%
13,CC(C)c1ccccc1NC(=O)N1C[C@@H]2CC[C@H](C1)N(C)C2=O,-7.67%
14,CC1(NC(=O)CNC(=O)C(C)(C)C)CCc2ccccc2C1 (stereo not given),7.71%
15,CC(=O)N[C@H]1CN(S(=O)(=O)N(C)Cc2ccccc2)C[C@@H]1C1CC1,1.32%
16,Clc1ccc(COCC2CCN(Cc3ccccn3)CC2)cc1,4.9%
17,Oc1ccc(Br)c(CNc2cccc(-c3nnc[nH]3)c2)c1,23.8%
18,CN(Cc1cc(Br)cn1C)C(=O)Cc1cccc(O)c1,-0.828%
19,COc1ccccc1CNC(=O)C(C)N1CC(n2cc(C)cn2)C1 (stereo not given),3.01%
20,O=C(Nc1cccc(N2CCCC2)c1)N[C@H](CCO)c1ccccc1,-57.9%
